# AddAB inh: less growth of phage-infected E. coli with AddAB. AID 435030. inhibition, % at 11.9 µM. E. coli expressing H. pylori AddAB, absorbance growth. 330,000 compounds, 0.29% hits; in the data active = inhibition above about 12%;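 also: 0% = vehicle wells of infected cells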
# E coli growth-1: bacterial growth inhibition, counter-screen for AddAB inhibitors; E. coli V3065 growth, OD600 absorbance, 18 h; 330,000 compounds, 0.27% hits; inhibition, % at 11.9 µM;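 active = inhibition above the campaign's mean inhibition across all tested compounds plus 3 SD, cut at about 9.9% in these data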;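 also: uninfected addAB+ strain grown without phage in ampicillin broth; 0% = DMSO wells and 100% = ciprofloxacin 0.95 µg/ml wells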
# Tat export inh: blocks Tat-dependent protein export in E. coli | E. coli MC4100 TorA-mCherry Tat export, fluorescence | inhibition, % at 10 µM | 340,000 compounds, 0.036% hits | AID 488895;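 active = mean replicate inhibition at least 50% and at least half of replicates individually reaching 50%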;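 also: exported cargo escapes ClpAP degradation while cytoplasmic cargo is degraded and loses fluorescence; 0% = median of neutral control wells and 100% = median of NaSCN control wells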
# phage Ecoli inh: E. coli growth loss with phage present. AID 651602. 360,000 compounds, 0.26% hits. inhibition, % at 11.9 µM. growth absorbance; in the data active = inhibition above about 11%
# E coli growth-2: inhibitors of Escherichia coli growth; OD600, 23 h; hits give low values; OD600 absorbance (concentration not given with the values); 330,000 compounds, 0.21% hits; AID 1053175;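 active = OD600 absorbance below the run mean of sample wells minus 3.6 SD, in any replicate, cut at about 0.56 in these data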
# AddAB confirm: growth loss of T4-infected E. coli expressing H. pylori AddAB, confirmed | 880 compounds, 64% hits | inhibition, % at 11.9 µM | shares compounds with AddAB inh | E. coli V3065 expressing H. pylori AddAB, T4 phage, OD; T4 phage with gene 2 nonsense mutations;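 active = mean inhibition above a set limit taken from the earlier primary screen, cut at about 13% in these data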;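 also: higher means less bacterial growth since AddAB block lets phage replicate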
# RecBCD counter: reduces growth of phage-infected RecBCD+ E. coli, AddAB inhibitor counter-screen; E. coli V66 + mutant T4 phage, OD growth; shares compounds with AddAB inh; inhibition, % at 11.9 µM; 880 compounds, 73% hits;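 active = mean inhibition above the mean of solvent-only control wells plus 3 SD, cut at about 4% in these data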;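 also: optical density read after an 18 h incubation at 37 °C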
# Bact viability: counter-screen for AddAB inhibitors: inhibitors of bacterial viability; AID 488956; shares compounds with AddAB inh; absorbance (AddAB counterscreen); inhibition, % at 11.9 µM; 880 compounds, 35% hits; in the data active = inhibition above about 25%
# RecBCD conf: growth loss of phage-infected V66 E. coli, RecBCD confirmation screen; shares compounds with phage Ecoli inh; E. coli V66 + T4 2- phage, growth OD; inhibition, % at 11.9 µM; 890 compounds, 45% hits;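 active = mean inhibition over triplicates exceeding the hit threshold derived in the original primary screen, cut at about 11% in these data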
# Ecoli viability: counter-screen for RecBCD inhibitors: inhibitors of bacterial viability; E. coli viability, absorbance (OD) growth; shares compounds with phage Ecoli inh; 890 compounds, 29% hits; inhibition, % at 11.9 µM; in the data active = inhibition above about 20%;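 also: E. coli strain V66 grown with compound alone and no phage infection; 0% = bacteria with DMSO vehicle only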
# AddAB counter: growth loss of phage-infected AddAB E. coli, RecBCD counter-screen; shares compounds with phage Ecoli inh; E. coli expressing H. pylori AddAB + T4 phage, OD growth; gene 2 mutant T4, recBCD-deleted host; inhibition, % at 11.9 µM; 890 compounds, 45% hits; AID 651984;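 active = mean inhibition above the solvent-only control wells' mean plus 3 SD, cut at about 22% in these data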;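 also: higher means less bacterial growth from phage killing when AddAB is blocked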
# An asterisk follows results filed as active; . = no result given. A selection: hits, their analogues and other compounds. The true share with any hit is near 0.51%.
SMILES,AddAB inh,E coli growth-1,Tat export inh,phage Ecoli inh,E coli growth-2,AddAB confirm,RecBCD counter,Bact viability,RecBCD conf,Ecoli viability,AddAB counter
CC(=O)Nc1ccc(C2=CC(=O)CC(c3ccc(Cl)cc3)C2)cc1 (stereo not given),.,.,.,.,0.68,.,.,.,.,.,.
CC(C)(C)CN1C(=O)C(=O)NCC1CCCCN (stereo not given),.,.,.,.,0.68,.,.,.,.,.,.
CCC(=O)NC(c1ccco1)c1cc(Cl)c2cccnc2c1O (stereo not given),16*,15*,4,13*,0.71,5,11*,1,2,4,18
O=C(N/N=C/c1ccc(O)c(O)c1O)/C(=C/c1ccc([N+](=O)[O-])cc1)NC(=O)c1ccccc1,16*,20*,7,15*,.,6,9.5*,2,0,3,2
CC1CCc2cc(F)cc3c(=O)c(C(=O)O)cn1c23 (stereo not given),100*,100*,56*,100*,0.062*,99*,31*,100*,102*,103*,102*
COC(=O)NN=Cc1cc(N=Nc2ccccc2)ccc1O,.,.,.,.,0.71,.,.,.,.,.,.
O=C(Oc1c(Cl)cc(Cl)c2cccnc12)c1cccs1,40*,43*,7,42*,0.14*,51*,53*,56*,44*,53*,41*
CC(=O)N(O)CCCCCNC(=O)CCC(=O)N(O)CCCCCNC(=O)CCC(=O)N(O)CCCCCN,18*,22*,5,17*,.,7,13*,3,3,7,14
O=C(CSC1=NNC(c2ccccn2)S1)Nc1ccccc1 (stereo not given),13*,9,-15,11*,0.66,35*,14*,21,10,13,38*
Cc1cccc(C=Nn2c(-c3ccncc3)n[nH]c2=S)c1,.,.,.,.,0.72,.,.,.,.,.,.
O=c1ccc2ccccc2c2ccccc12,.,.,.,0,.,.,.,.,.,.,.
C=CCSc1nsc(NC(=O)Nc2ccc(F)cc2)n1,20*,16*,-13,15*,.,18*,22*,21,8,10,22*
O=C(CSc1nc2ccccc2s1)Nc1ccc(N2CCOCC2)c(Cl)c1,21*,12*,-23,16*,0.66,19*,12*,16,11,13,24*
CCn1cc(C(=O)NCc2cccnc2)c(=O)c2cc(F)c(N3CCN(C(=O)c4ccco4)CC3)cc21,95*,94*,10,21*,0.051*,98*,10*,99*,13*,14,103*
CCOc1ccc(C=C2SC(=S)N(C(C(=O)O)c3ccccc3)C2=O)cc1OCC (stereo not given),.,.,.,.,0.67,.,.,.,.,.,.
CCN1/C(=C/c2ccc3cc(C)ccc3[n+]2CC)Sc2ccccc21,25*,28*,4,14*,0.22*,46*,14*,30*,6,4,16
O=C(Nc1ccc(Cl)cc1)Nc1ccc(S(=O)(=O)Nc2ncccn2)cc1,0,2,10,6,0.59,.,.,.,.,.,.
[O-][n+]1c2ccccc2[n+]([O-])c2cc(O)ccc21,31*,40*,9,11*,0.4*,69*,9.8*,51*,11*,11,55*
COc1ccc(/C=N/NC(=O)c2nc(-c3ccccc3)n(-c3ccccc3)n2)c(O)c1,21*,19*,-6,22*,.,11,19*,9,11*,14,20
CC(=O)NC(=Cc1ccc2c(c1)OCO2)C(=O)NCCO,.,.,.,.,0.68,.,.,.,.,.,.
Cc1cc(=O)[nH]c(NN=Cc2ccccn2)n1,.,.,.,.,0.53,.,.,.,.,.,.
COc1ccc(-n2c(Cc3cccn3C)nnc2SCC(=O)Nc2ccccc2)cc1,7,-2,1,2,0.77,.,.,.,.,.,.
COc1ccc(C2CC(=O)C=C(c3ccc(Cl)c(C(F)(F)F)c3)C2)cc1 (stereo not given),.,.,.,.,0.71,.,.,.,.,.,.
CCOc1ccc(-c2c(C(=O)NN=Cc3ccsc3)nnn2-c2nonc2N)cc1,.,.,.,.,0.7,.,.,.,.,.,.
CCN(C(C)=O)c1cnc(C=NNC(N)=S)c2ccccc12,.,.,-19,20*,.,.,.,.,15*,17,32*
SMILES,AddAB inh,E coli growth-1,Tat export inh,phage Ecoli inh,E coli growth-2,AddAB confirm,RecBCD counter,Bact viability,RecBCD conf,Ecoli viability,AddAB counter
COc1ccc(Cl)cc1NS(=O)(=O)c1c(C)nc2sccn2c1=O,3,-1,4,3,0.75,.,.,.,.,.,.
Cc1cc(NN=Cc2ccc(O)cc2O)nc(-n2nc(C)cc2C)n1,.,.,.,.,0.64,.,.,.,.,.,.
O=C(NCc1ccccc1)c1sc(=S)n2c1[nH]c(=O)c1ccccc12,4,-2,-4,15*,0.72,.,.,.,-2,-2,-10
NC(=S)NN=Cc1cn(CCC(=O)O)nc1-c1cccc(Br)c1,.,.,.,.,0.7,.,.,.,.,.,.
O=C(NNc1cc(Br)c(O)c(Br)c1)c1ccccc1,102*,97*,-9,78*,0.52,97*,50*,97*,39*,50*,101*
COc1ccc(C(=O)NC(=S)NNC(=O)c2ccccc2O)cc1,15*,18*,-1,12*,0.7,19*,23*,23,12*,16,22*
C=CCNC(=O)C(=Cc1ccc2c(c1)OCO2)NC(=O)c1ccc(Br)cc1,.,.,.,.,0.73,.,.,.,.,.,.
O=C(NN=Cc1ccc2cccnc2c1)c1nc2ccccc2c(=O)[nH]1,.,.,.,.,0.64,.,.,.,.,.,.
CCCCCCn1cc(C(=O)OCC)c(=O)c2cc(F)c(F)cc21,3,1,5,2,0.7,.,.,.,.,.,.
CC(O)C1CN=C(N)N1CC1CCCCC1 (stereo not given),.,.,.,.,0.7,.,.,.,.,.,.

# Compound activity as filed in PubChem BioAssay.
